CYP2C19 activ – cytochrome P450 2C19 (human) activation; P33261; recombinant CYP2C19, luciferin-H EGE luminescence; hits give high values; 0 = fully inhibited enzyme, 1 = untreated enzyme; activation factor at 5 µM; 96,000 tested, under 10 active;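 active means activation factor of at least 2 at 5 µM in the primary screen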;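 further: 0 = wells with 2.5 mM tranylcypromine and 1 = vehicle-only wells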
Mac1 fbg enh – enhancers of human CD11b/CD18 binding to fibrinogen; P05107+P11215; K562 CD11b/CD18 adhesion to fibrinogen, ATPlite luminescence; activation, % at 10 µM; 0.07% of 93,000 active; AID 1499;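 active means 10 µM primary screen giving 50% or more activity, confirmed by 40% or more on retest at that dose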
Target sequence (P05107 whole entry, looked up, other chains not shown): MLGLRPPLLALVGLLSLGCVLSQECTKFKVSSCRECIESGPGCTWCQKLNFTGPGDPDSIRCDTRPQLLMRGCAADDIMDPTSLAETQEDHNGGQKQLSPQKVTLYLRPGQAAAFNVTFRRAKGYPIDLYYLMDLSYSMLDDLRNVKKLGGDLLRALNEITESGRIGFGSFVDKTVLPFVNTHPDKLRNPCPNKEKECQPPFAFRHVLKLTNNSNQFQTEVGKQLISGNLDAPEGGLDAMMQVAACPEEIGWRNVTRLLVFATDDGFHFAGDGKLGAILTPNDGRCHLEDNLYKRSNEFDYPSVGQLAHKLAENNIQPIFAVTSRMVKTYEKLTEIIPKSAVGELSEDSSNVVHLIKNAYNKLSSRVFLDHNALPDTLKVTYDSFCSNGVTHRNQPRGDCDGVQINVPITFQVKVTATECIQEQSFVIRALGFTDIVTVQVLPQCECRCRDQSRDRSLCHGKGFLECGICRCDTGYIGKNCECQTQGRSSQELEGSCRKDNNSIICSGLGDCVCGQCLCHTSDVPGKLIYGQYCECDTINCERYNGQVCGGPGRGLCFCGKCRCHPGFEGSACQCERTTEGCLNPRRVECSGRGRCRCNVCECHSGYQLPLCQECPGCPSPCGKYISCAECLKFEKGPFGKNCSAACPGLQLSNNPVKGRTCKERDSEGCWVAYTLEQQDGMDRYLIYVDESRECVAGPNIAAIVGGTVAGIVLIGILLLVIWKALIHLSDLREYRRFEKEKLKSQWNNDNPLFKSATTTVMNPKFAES
CYP2C9 act – activators of human CYP2C9. P11712. recombinant CYP2C9, luciferin-H conversion, luminescence; hits give high values; factor 1 = untreated enzyme, 0 = blocked. activation factor at 5 µM. 1.4% of 96,000 active;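 active means activation factor of 2 or more for CYP2C9 at a 5 µM dose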;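 further: 0 = sulfaphenazole-blocked wells and 1 = vehicle-only wells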
CYP2C9 inhib – human CYP2C9 inhibition | P11712 | 20% of 96,000 active | AID 777 | CYP2C9 Supersomes, luciferin-H conversion, luminescence | inhibition, % at 5 µM;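 active means blocking of liver enzyme CYP2C9 beyond about 50% at 5 µM, limit read from the data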
CD11b adhes inh – CD11b/CD18-fibrinogen binding inhibition; inhibition, % at 10 µM; 0.54% of 93,000 active; P05107+P11215; AID 1497; K562 CD11b/CD18 adhesion to fibrinogen, ATPlite luminescence; Mn2+ added to activate the integrin;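 active means primary inhibition of 50% or more at 10 µM, then 40% or more on retest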
CYP2C19 inhib – human CYP2C19 inhibition. P33261. CYP2C19 Supersomes, luciferin-H EGE luminescence, 30 min. inhibition, % at 5 µM. 21% of 96,000 active;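 active means CYP2C19 inhibition above a set limit at 5 µM in the primary screen, cut at about 50% in these data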;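 further: plate controls were negative control wells for no effect and 2.5 mM tranylcypromine positive control for full effect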
Numbers without * were called inactive; . = no result given. Only some compounds are listed: those with a hit (about 28% of all), similar ones and a draw of the others.

SMILES | CYP2C19 activ | Mac1 fbg enh | CYP2C9 act | CYP2C9 inhib | CD11b adhes inh | CYP2C19 inhib
COc1ccc(OC)c(/C=N\NC(=O)CSc2nnc(CCCc3ccc(OC)c(C)c3)o2)c1 | 0.4 | -6 | 0.3 | 70* | 79 | 64*
Cc1ccc2nc(/C(C#N)=C\c3ccc([N+](=O)[O-])o3)[nH]c2c1 | 0.9 | -2 | 0.9 | 7 | 2 | 10
CCCC(C)C(=O)Nc1ccc(Cl)cn1 (configuration not stated) | 0.5 | -3 | 0.9 | 14 | -10 | 53*
COc1ccc(C(=O)Nc2cccc(N(C)S(C)(=O)=O)c2)cc1OC | 0.7 | -1 | 0.8 | 24 | 0 | 34
COC(=O)c1cc2oc3ccccc3c2n1CC(=O)N1CCCc2ccccc21 | 0.7 | -2 | 0.8 | 22 | 0 | 34
COc1ccccc1NC(=O)Cc1noc(CSc2nnc(C)s2)n1 | 0.7 | 4 | 0.8 | 16 | 14 | 34
COc1ccc(OC(=O)Nc2ccccc2)cc1 | 0.2 | -1 | 0.3 | 67* | 4 | 78*
COc1ccc(OCC(O)Cn2c(=N)n(CCN3CCCCC3)c3ccccc32)cc1 (configuration not stated) | 1 | -3 | 1 | 3 | 19 | -2
CC(Sc1nc(-c2ccccc2)cc(C(F)(F)F)n1)C(=O)N1CCCCC1 (configuration not stated) | 0.5 | . | 0.4 | 58* | . | 47
O=C(CC1Oc2ccc(Cl)cc2NC1=O)NC1CCCCCC1 (configuration not stated) | 1 | 3 | 1.3 | -27 | -8 | 1
Cc1cc(C)nc(Sc2c(C)nn(-c3ccccc3)c2C)n1 | 0.1 | -2 | 0.8 | 25 | 3 | 91*
COc1ccccc1NC(=O)CN(C)S(=O)(=O)c1ccc2c(c1)CCC(=O)N2 | 0.7 | -3 | 1 | 1 | 2 | 30
COC(=O)c1ccc(OC(=O)c2ccco2)cc1 | 0.9 | 0 | 0.9 | 6 | -4 | 7
CCCC(=O)NC(C)c1nc2ccccc2n1C (configuration not stated) | 1 | -4 | 1 | 2 | -9 | 2
Cc1ccnc(SCC(=O)Nc2sc3c(c2C#N)CCCC3)n1 | 0.9 | -2 | 0.8 | 23 | 15 | 5
Clc1ccc(CNCCC2=CCCCC2)cc1 | 0 | -2 | 0.8 | 22 | -4 | 100*
CCOc1ccc(NC(=O)CN2CCN(S(=O)(=O)c3ccc(Cl)cc3)CC2)cc1 | 0.2 | . | 1.1 | -9 | . | 80*
O=C(COC(=O)Cc1ccccc1F)Nc1cc(S(=O)(=O)N2CCOCC2)ccc1N1CCCC1 | . | 6 | . | . | 11 | .
CCOC(=O)N1CCN(C(=O)c2ccc(NC(=O)c3ccc(C)cc3)cc2)CC1 | 0.5 | -4 | 0.3 | 70* | -13 | 48
O=C(NCCN1CCN(C(=O)c2cccs2)CC1)C(=O)Nc1ccc(Br)cc1 | 0.8 | 0 | 0.8 | 25 | -4 | 21
Cc1occc1-c1nnc(SCC(=O)c2ccc(F)cc2)n1Cc1ccco1 | 0.8 | 0 | 0.4 | 60* | 29 | 16
CCOC(=O)C1CCN(Cc2ccc(C(=O)OC)cc2)CC1 | 0.9 | -1 | 0.9 | 7 | -4 | 7
CCN(CC)C(=O)CN(c1ccc(Cl)cc1)S(=O)(=O)c1ccccc1 | 0.3 | -3 | 0.9 | 7 | -7 | 68*
N#CCCC12CCCCC1=Nc1ccccc12 (configuration not stated) | 0.9 | -2 | 0.9 | 8 | -3 | 5
COc1ccccc1C1(O)CC2CCC(C1)N2S(=O)(=O)c1ccc(C(C)=O)cc1 (configuration not stated) | 0.7 | 6 | 1.2 | -19 | -11 | 30
SMILES | CYP2C19 activ | Mac1 fbg enh | CYP2C9 act | CYP2C9 inhib | CD11b adhes inh | CYP2C19 inhib
Cn1cccc1C(=O)NC(=O)COC(=O)c1ccccc1Sc1ccccc1C#N | 0.9 | -4 | 1.4 | -39 | -3 | 11
CCN(C(=O)c1ccc(S(C)(=O)=O)cc1)C12CC3CC(CC(C3)C1)C2 | . | 8 | . | . | 1 | .
CCn1c(=O)cc(SCC(=O)NCc2cccnc2)c2ccccc21 | 0.9 | . | 1.2 | -19 | . | 5
Clc1ccccc1-c1nnc2sc(-c3ccc(Br)o3)nn12 | 0.2 | 3 | 0.5 | 47 | 12 | 80*
COc1ccc(C(=O)CCC(=O)O)cc1 | 1 | -3 | 1 | 0 | -14 | 2
COc1ccc(CCN(Cc2cccs2)S(=O)(=O)c2ccc(-n3cnnn3)c(OC)c2)cc1OC | 0.5 | 0 | 0.4 | 55* | 5 | 50*
c1ccc(-n2cnnc2SCc2cn3ccsc3n2)cc1 | 0.6 | -1 | 0.7 | 32 | 5 | 41
COc1ccccc1N(CC(=O)NCc1ccccc1)S(C)(=O)=O | 0.8 | 4 | 0.9 | 15 | -27 | 18
CCOc1ccccc1NC(=O)Cc1ccccc1OC | 0.4 | -5 | 2.2* | -120 | -4 | 58*
O=[N+]([O-])c1ccc2c(c1)C(N1CCOCC1)/C(=C/COc1ccc(F)cc1)O2 (configuration not stated) | 0.2 | 1 | 0.5 | 54* | -23 | 84*
Cc1nn(-c2ccccc2)c2c1C(c1ccncc1)C(C#N)=C(N)O2 (configuration not stated) | 0.4 | -4 | 0.3 | 66* | -3 | 59*
CC(C)(C)C1CCc2onc(C(=O)Nc3ccc(F)cc3F)c2C1 (configuration not stated) | 0.4 | 4 | 0.8 | 24 | 6 | 63*
COc1ccc(CNC(=O)Nc2cccs2)cc1OC | 0.6 | . | 0.9 | 5 | . | 41
Cc1c(NC(=O)C(C)NCC2CCCO2)c(=O)n(-c2ccccc2)n1C (configuration not stated) | 1 | 3 | 1.1 | -7 | -23 | 4
O=C(O)C1CSC(c2ccncc2)N1 (configuration not stated) | 0.4 | 0 | 0.3 | 73* | 3 | 59*
O=C(Nc1cccc(C(F)(F)F)c1)N(Cc1ccc(Cl)cc1)CC(O)C(F)(F)F (configuration not stated) | 0.5 | . | 0.6 | 37 | . | 48
CCOc1ncccc1C(=O)Nc1ccccc1C(=O)NCc1ccc2c(c1)OCO2 | 0.5 | -2 | 0.3 | 75* | -18 | 48
O=C(Cc1coc2cc3c(cc12)CCC3)OCc1cc(=O)n2c(n1)sc1ccccc12 | 1 | 60 | 0.7 | 28 | -7 | 3
COC(=O)Nc1ccc(S(=O)(=O)Nc2ccc(C)cc2)cc1 | 0.9 | -4 | 0.8 | 17 | -20 | 7
O=C(O)c1n[nH]c2c1CCCC2 | 1 | -1 | 2.1* | -108 | -22 | 5
COc1ccccc1/C=N/NC(=O)CCn1cnc2ccccc21 | . | 3 | . | . | -3 | .
Cc1cccc(OCc2nnc(N)s2)c1 | 0.7 | -5 | 1 | -2 | -5 | 29
COc1ccccc1CNC(=O)CSc1nc(-c2ccccc2)cn1N | 0.1 | 1 | 0.1 | 87* | -2 | 93*
Cc1ccccc1N(CC(=O)NCCSC1CCCCC1)S(=O)(=O)c1ccccc1 | 0.8 | 8 | 0.4 | 58* | -13 | 17

Screens from PubChem BioAssay.
